# Data: the supplement of paper PMC12494721
# Counter-ions that a name gives are not always drawn.
# How the values were obtained:
# Settings in all cases: incubation time: 27 h, anaerobic, 37 °C;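 for the amine columns active = adjusted P below 0.05 in both replicates with a change the same way and a mean fold change under 0.8 or over 1.25; inactive = the rest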
# [1] = test system: Clostridium sporogenes DSM 1664; experiment: growth (OD595) fold change vs plate DMSO controls (fold change (ratio)); higher = more growth
# How it was run: (§1)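 Each value is the mean of 2 biological replicates, and fold changes above 1.5 were set to NA. The underlying readings were taken at 595 nm from shaken anaerobic mGAM cultures in 96-well plates after 27 h at 37 °C. They were blank-subtracted, corrected for compound background using 20 µM compound solutions in water, and converted to OD with a calibration factor of 5. Growth is the fold change relative to the median of the plate DMSO controls.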
# Escherichia coli IAI1 [2] = experiment: as above
# How it was run: as §1
# [3] = test system: Klebsiella aerogenes DSM 30053; experiment: as above
# How it was run: as §1
# [4] = test system: Ruminococcus gnavus DSM 108212; experiment: as above
# How it was run: as §1
# [5] = test system: Klebsiella aerogenes DSM 30053; experiment: fold change of Histamine concentration vs plate DMSO controls (fold change (ratio)); higher = more amine produced, active = hit call of the paper (significant change in both replicates, either direction)
# How it was run: (§2)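 Each value is the fold change relative to DMSO-only wells on the same plate. Four gut bacterial strains were grown anaerobically in mGAM at 37 °C for 27 h in 80 µL wells, starting at OD 0.1 before a 1:1 dilution, with compounds at 20 µM final (sweeteners 50 µM). Whole cultures were extracted with cold acetonitrile/methanol containing 0.1% formic acid, centrifuged, and amines were quantified by LC–triple-quadrupole MS (dynamic MRM) against external calibration curves with within-batch drift correction. Values are means of 2 biological replicates.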
# [6] = test system: Clostridium sporogenes DSM 1664; experiment: fold change of Tryptamine concentration vs plate DMSO controls (fold change (ratio)); higher = more amine produced, active = hit call of the paper (significant change in both replicates, either direction)
# How it was run: as §2
# [7] = test system: Ruminococcus gnavus DSM 108212; experiment: as above
# How it was run: as §2
# Escherichia coli IAI1 [8] = experiment: fold change of Putrescine concentration vs plate DMSO controls (fold change (ratio)); higher = more amine produced, active = hit call of the paper (significant change in both replicates, either direction)
# How it was run: as §2
# [9] = test system: Klebsiella aerogenes DSM 30053; experiment: as above
# How it was run: as §2
# Escherichia coli IAI1 [10] = experiment: fold change of Cadaverine concentration vs plate DMSO controls (fold change (ratio)); higher = more amine produced, active = hit call of the paper (significant change in both replicates, either direction)
# How it was run: as §2
# [11] = test system: Klebsiella aerogenes DSM 30053; experiment: as above
# How it was run: as §2
# [12] = test system: Ruminococcus gnavus DSM 108212; experiment: fold change of 2-Phenylethylamine concentration vs plate DMSO controls (fold change (ratio)); higher = more amine produced, active = hit call of the paper (significant change in both replicates, either direction)
# How it was run: as §2
Structure (SMILES),growth [1],growth (Escherichia coli IAI1 [2]),growth [3],growth [4],fold change of Histamine concentration [5],fold change of Tryptamine concentration [6],fold change of Tryptamine concentration [7],fold change of Putrescine concentration (Escherichia coli IAI1 [8]),fold change of Putrescine concentration [9],fold change of Cadaverine concentration (Escherichia coli IAI1 [10]),fold change of Cadaverine concentration [11],fold change of 2-Phenylethylamine concentration [12]
NC(=O)c1ncn([C@@H]2O[C@H](CO)[C@@H](O)[C@H]2O)n1 [Ribavirin] (20 µM),1.13,0.988,0.979,0.942,0.947 (inactive),1.01 (inactive),0.994 (inactive),0.781 (inactive),0.973 (inactive),1.09 (inactive),1.01 (inactive),0.967 (inactive)
CN1CCN(CCCN2c3ccccc3Sc3ccc(S(=O)(=O)N(C)C)cc32)CC1 [Thioproperazine dimesylate] (20 µM),0.886,0.986,1.12,1.15,0.898 (inactive),1.03 (inactive),0.963 (inactive),0.969 (inactive),0.976 (inactive),0.99 (inactive),1.01 (inactive),1.06 (inactive)
CC[C@H]1OC(=O)[C@H](C)[C@@H](O[C@H]2C[C@@](C)(OC)[C@@H](O)[C@H](C)O2)[C@H](C)[C@@H](O[C@@H]2O[C@H](C)C[C@H](N(C)C)[C@H]2O)[C@](C)(O)C[C@@H](C)C(=O)[C@H](C)[C@@H](O)[C@]1(C)O [Erythromycin] (20 µM),0.0078,0.762,1.16,0.129,0.3 (inactive),0.0554 (active),0.144 (active),0.459 (inactive),0.936 (inactive),0.942 (inactive),1.07 (inactive),0.137 (active)
c1ccc(C2CN3CCSC3=N2)cc1 (centres undefined) [Tetramisole hydrochloride] (20 µM),0.855,0.574,1.07,0.976,1.04 (inactive),0.939 (inactive),1.01 (inactive),1.33 (inactive),1.03 (inactive),2 (active),0.992 (inactive),1.03 (inactive)
CN(C)CCOC1=Cc2ccccc2Sc2ccc(Cl)cc21 [Zotepine] (20 µM),1.11,1.07,1.05,1.34,1 (inactive),1.01 (inactive),0.902 (inactive),1.08 (inactive),0.99 (inactive),1.05 (inactive),0.993 (inactive),0.924 (inactive)
COc1ccc2c(c1)c(CC(=O)O)c(C)n2C(=O)c1ccc(Cl)cc1 [Indomethacin] (20 µM),0.988,1,1.02,1.04,0.997 (inactive),0.988 (inactive),0.981 (inactive),1.01 (inactive),1.01 (inactive),1 (inactive),0.989 (inactive),0.979 (inactive)
N=C(N)NS(=O)(=O)c1ccc(N)cc1 [Sulfaguanidine] (20 µM),0.947,1.07,0.963,0.676,1.04 (inactive),1.27 (inactive),1.09 (inactive),1.2 (inactive),0.853 (inactive),1.04 (inactive),1.05 (inactive),1.09 (inactive)
CN(C/C=C/C#CC(C)(C)C)Cc1cccc2ccccc12 [Terbinafine] (20 µM),1.03,1.2,0.972,0.896,1.07 (inactive),1.01 (inactive),0.97 (inactive),1.21 (inactive),1.01 (inactive),0.987 (inactive),0.989 (inactive),1.02 (inactive)
NC[C@H]1O[C@H](O[C@H]2[C@H](O[C@@H]3O[C@H](CO)[C@@H](O)[C@H]3O)[C@@H](O)[C@H](N)C[C@@H]2N)[C@H](N)[C@@H](O)[C@@H]1O [Ribostamycin sulfate salt] (20 µM),1.07,1.04,0.972,1.2,0.975 (inactive),1.02 (inactive),0.996 (inactive),1.14 (inactive),0.994 (inactive),0.963 (inactive),0.994 (inactive),1.03 (inactive)
O=C(O)Cc1cc(I)c(Oc2ccc(O)c(I)c2)c(I)c1 [Tiratricol] (20 µM),0.903,1.07,1.04,0.808,1.04 (inactive),0.592 (active),0.827 (inactive),1.05 (inactive),1.01 (inactive),1.03 (inactive),1.01 (inactive),0.884 (inactive)
COc1ccc2cc(CCC(C)=O)ccc2c1 [Nabumetone] (20 µM),1,0.792,1.01,0.995,0.912 (inactive),0.926 (inactive),0.944 (inactive),0.871 (inactive),0.974 (inactive),1.09 (inactive),1.01 (inactive),0.946 (inactive)
O=C(CCCCCCC(=O)Nc1ccccc1)NO [Vorinostat] (20 µM),0.808,1.07,0.974,1.04,1.17 (inactive),0.962 (inactive),1.05 (inactive),1.11 (inactive),0.99 (inactive),0.99 (inactive),0.967 (inactive),1.1 (inactive)
